Test [1] in a line: qHTS assay to identify small molecule antagonists of the progesterone receptor (PR) signaling pathway - cell viability counter screen (AID 1346798). Further: nearly all actives have a fitted effect of over 50% in size. Further: potency means the concentration at half of the fitted maximal effect. Conditions: PR-UAS-bla HEK293T viability, CellTiter-Glo luminescence, 16 h; series mostly up to 92.4 µM. In a few lines: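 Cytotoxicity read as CellTiter-Glo luminescence (30 min, room temperature) in the same wells as the beta-lactamase readout. HEK293T PR-UAS-bla cells in charcoal-stripped 2% FBS received compound and R5020, then 16 h at 37C, 5% CO2.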

Test [2] is described as follows: qHTS assay to identify small molecule agonists of the progesterone receptor (PR) signaling pathway - cell viability counter screen (AID 1346799; calls by dose curve; further: nearly all actives have a fitted effect of over 45% in size; further: potency means the concentration at half of the fitted maximal effect). The conditions noted are these: PR-UAS-bla HEK293T viability, CellTiter-Glo luminescence, 16 h; series mostly up to 92.4 µM. The essentials: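 Cytotoxicity measured by CellTiter-Glo luminescence (30 min, RT) in the same wells as the PR beta-lactamase agonist read. Those HEK293T cells had 16 h compound treatment at 37 C in 2% charcoal-stripped FBS medium.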
(In qHTS, concentration-response curves come from the screen itself.)

Test [3] can be described thus: qHTS assay to identify small molecule antagonists of the estrogen related receptor signaling pathway with the pleiotropic PPARgamma coactivator (PGC) from Tox21 10K library (AID 1224841; call rule not given here; further: potency means the concentration at half of the fitted maximal effect; actives are mostly falling curves and most rising ones were filed inactive; nearly all actives have a fitted effect of over 50% in size). The conditions noted are these: PGC/ERR reporter cell line, ONE-Glo luciferase, 18 h; series mostly up to 92.4 µM. In a few lines: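 Luminescence read-out (One-Glo luciferase reagent, 30 min at room temperature) from PGC/ERR cells exposed to DMSO-dissolved test compounds for 18 h at 37 C; cells, 2,000 per well, had been preincubated 6 h before compound transfer.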

Test [4] has as its target Thyrotropin receptor (Homo sapiens) (UniProt P16473). Put plainly: qHTS assay to identify small molecule agonists of the thyroid stimulating hormone receptor (TSHR) signaling pathway (AID 1224843; calls by dose curve; further: nearly all actives have a fitted effect of over 45% in size; further: potency means the concentration at half of the fitted maximal effect). The conditions noted are these: TSHR-HEK293 cells, cAMP HTRF, agonist mode, 30 min; series mostly up to 92.4 µM. In a few lines: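 A cell-based cAMP HTRF format was run in TSHR-transfected HEK293 cells, 800 per well. Treatment: 30 min, room temperature. Detection: 1 h with labelled cAMP and anti-cAMP cryptate. Concentration-response over 15 points, three replicates.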

The nature of test [5]: qHTS assay to identify small molecule antagonists of the estrogen related receptor (ERR) signaling pathway from Tox21 library (AID 1224848). Further: potency means the concentration at half of the fitted maximal effect; nearly all actives have a fitted effect of over 50% in size. Conditions: ERR reporter cell line, luciferase antagonist mode, 18 h; series mostly up to 92.4 µM. The essentials: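 ERR cell line, 2,000 cells/well. 6 h settle, then compound (DMSO) added; 18 h at 37 C; ONE-Glo luminescence after 30 min RT.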

In test [6] the target is Estrogen receptor (Homo sapiens) (UniProt P03372). As to the kind of experiment: qHTS assay to identify small molecule antagonists of the estrogen receptor alpha (ER-alpha) signaling pathway using the BG1 cell line in the presence of 0.1 nM 17-beta-estradiol (AID 1259244). Further: nearly all actives have a fitted effect of over 50% in size. Further: potency means the concentration at half of the fitted maximal effect. The conditions noted are these: VM7Luc4E2 (BG1) ERE-luciferase, antagonist mode, 0.1 nM E2, 22 h; series mostly up to 92.4 µM. In a few lines: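 Luminescence after ONE-Glo (30 min, room temperature) measured ERE-luciferase activity in VM7Luc4E2 cells treated 22 h with compound and 0.1 nM final 17beta-estradiol as stimulator.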

For test [7], the target named is Estrogen receptor beta (Homo sapiens) (UniProt Q92731). As to the kind of experiment: qHTS assay to identify small molecule agonists of the estrogen receptor beta (ER-beta) signaling pathway (AID 1259377; active means well fitted activation curve with a large enough effect in the signal ratio in the repeat runs, not every such curve was filed as active; the % refers to the signal ratio). The conditions noted are these: ER-beta-UAS-bla HEK293T, beta-lactamase FRET ratio, 16 h; series mostly up to 92.4 µM. The essentials:
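Ratiometric beta-lactamase FRET read-out came after 2 h substrate loading at room temperature. It followed 16 h compound treatment at 37C of GripTite HEK293T cells carrying a UAS-bla reporter, plated in 2% charcoal-stripped FBS medium.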

Test [8] concerns the target Thyrotropin receptor (Homo sapiens) (UniProt P16473). Put plainly: qHTS assay to identify small molecule antagonists of the thyroid stimulating hormone receptor (TSHR) signaling pathway (AID 1259385; calls by dose curve; further: nearly all actives have a fitted effect of over 20% in size). Conditions: TSHR-HEK293 cAMP HTRF, TSH-stimulated antagonist mode; series mostly up to 92.4 µM. The essentials:
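Antagonist mode: compound-treated TSHR-expressing HEK293 cells were stimulated with 1.5 ng/mL TSH (final) in presence of Ro20-1724 for 30 min at RT. HTRF cAMP detection after 1 h; each compound tested at 15 concentrations, triplicate.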

The target of test [9] is Thyrotropin-releasing hormone receptor (Homo sapiens) (UniProt P34981). As to the kind of experiment: qHTS assay to identify small molecule antagonists of the thyrotropin-releasing hormone receptor (TRHR) signaling pathway (AID 1346877; active means well fitted inhibition curve with a large enough effect in the repeat runs, not every such curve was filed as active). The conditions noted are these: TRHR-HEK293, TRH-induced calcium fluorescence, antagonist mode; series mostly up to 51.3 µM. The essentials:
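HEK293/TRHR cells, 18 h, 37 °C; Ca2+ dye 2 h; cpd 5 min RT; TRH 1 nM final; fluorescence read 3 min, 1 s intervals; 15 concs, triplicate.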

The nature of test [10]: qHTS assay to test for compound auto fluorescence at 590 nm (red) in HepG2 cells (AID 720674). Conditions: HepG2 autofluorescence, red 540/590 nm, 1 h; series mostly up to 46 µM. The essentials:
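1 hr compound incubation on HepG2 cells, 37 C, 5% CO2; plate read ex 540 nm / em 590 nm; intensities reported as Rose Bengal sodium equivalents.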

The nature of test [11]: qHTS assay to test for compound auto fluorescence at 460 nm (blue) in HEK293 cell free culture (AID 720681). The conditions noted are these: cell-free medium, autofluorescence 405/460 nm (blue); series mostly up to 46 µM. The essentials:
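Blue fluorescence (Ex 405/Em 460 nm, triamterene-equivalent) was read immediately after pin transfer of compound or DMSO into medium (DMEM, 10% FBS) without cells.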

The nature of test [12]: qHTS assay for identifying genotoxic compounds that show differential cytotoxicity against isogenic chicken DT40 cell lines with known DNA damage response pathways - Rev3 mutant cell line (AID 743014). Further: potency means the concentration at half of the fitted maximal effect; nearly all actives have a fitted effect of over 55% in size. Conditions: chicken DT40 Rev3-/- viability, CellTiter-Glo, 40 h; series mostly up to 68.4 µM.
Test [13] is described as follows: qHTS assay for identifying genotoxic compounds that show differential cytotoxicity against isogenic chicken DT40 cell lines with known DNA damage response pathways - Rad54/Ku70 mutant cell line (AID 743015). Further: potency means the concentration at half of the fitted maximal effect; nearly all actives have a fitted effect of over 60% in size. The conditions noted are these: DT40 Rad54/Ku70 mutant viability, CellTiter-Glo, 40 h; series mostly up to 66.8 µM.
Test [14] can be described thus: qHTS assay to identify small molecule antagonists of the thyroid receptor (TR) signaling pathway (AID 743065). Further: potency means the concentration at half of the fitted maximal effect; nearly all actives have a fitted effect of over 55% in size. The conditions noted are these: GH3.TRE-Luc, T3-stimulated luciferase inhibition, 23.5 h; series mostly up to 70.3 µM. The essentials:
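Antagonism measured as loss of luciferase signal in GH3 cells stably carrying a TRE-luciferase reporter, co-treated with compound and T3 (1 nM final) for 23.5 h at 37 C. Viability was read in the same well by CellTiter-Fluor.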

Test [15] in a line: qHTS assay to identify small molecule antagonists of the farnesoid-X-receptor (FXR) signaling pathway - cell viability counter screen (AID 743221; active means well fitted cell-killing curve with a large enough effect in the repeat runs, not every such curve was filed as active; further: nearly all actives have a fitted effect of over 50% in size). Conditions: FXR-bla HEK293T viability, CellTiter-Glo luminescence, 16 h; series mostly up to 62.6 µM. In a few lines:
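Cytotoxicity counter screen run in the FXR-bla reporter wells: HEK 293T cells exposed to compound with 50 uM (final) chenodeoxycholic acid for 16 h, 37 C, then viability measured by CellTiter-Glo luminescence after 30 min, room temperature.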

Test [16] is described as follows: qHTS assay to identify small molecule antagonists of the estrogen related receptor signaling pathway with the pleiotropic PPARgamma coactivator (PGC) from Tox21 10K library - cell viability counter screen (AID 1224840; active means well fitted cell-killing curve with a large enough effect in the repeat runs, not every such curve was filed as active; further: nearly all actives have a fitted effect of over 40% in size). Conditions: PGC/ERR reporter cells viability, CellTiter-Fluor, 17.5 h; series mostly up to 92.4 µM. In a few lines:
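Fluorescence read-out of CellTiter-Fluor viability reagent, added after cells had been exposed to compound in DMSO for 17.5 h at 37 C; 30 min development at 37 C/5% CO2. Cells: PGC/ERR line, 2,000/well.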

A short description of test [17]: qHTS assay to test for compound auto fluorescence at 460 nm (blue) in HEK293 cells (AID 720678). Conditions: blue autofluorescence 405/460 nm; series mostly up to 46 µM. The essentials: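 Triamterene serves as the blue fluorophore standard. Compound signal at 405/460 nm is read in HEK293 wells (2,000 cells, 10% dialyzed FBS) after overnight treatment at 37C.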
The nature of test [18]: qHTS assay to test for compound auto fluorescence at 535 nm (green) in HepG2 cell free culture (AID 720686). Conditions: Cell-free medium, green autofluorescence 485/535 nm; series mostly up to 46 µM.
Test [19] deals with Androgen receptor (Homo sapiens) (UniProt P10275). Put plainly: qHTS assay to identify small molecule agonists of the androgen receptor (AR) signaling pathway in the presence of an antagonist (AID 1259381; calls by dose curve; further: nearly all actives have a fitted effect of over 15% in size; further: potency means the concentration at half of the fitted maximal effect). The conditions noted are these: MDA-kb2 MMTV-luciferase, AR agonist + nilutamide, 16 h; series mostly up to 92.4 µM. The essentials: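 Luciferase read-out (ONE-Glo, 30min room temperature) in MDA-kb2 MMTV-reporter cells; agonist mode run in presence of AR antagonist nilutamide, 3.0uM final. Compounds tested as 15-point series, 16hr exposure at 37C, 0% CO2.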

The nature of test [20]: qHTS RealTime-Glo MT Cell Viability Assay in HEK293 cells - 8 hour (AID 1224887). Further: nearly all actives have a fitted effect of over 50% in size. Further: potency means the concentration at half of the fitted maximal effect. Conditions: RealTime-Glo luminescence; series mostly up to 76.8 µM. The essentials:
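Luminescence readout at each listed time point; HEK293, 600 cells/well, RealTime-Glo MT reagent added with cells; compounds pinned (23 nL in DMSO) after 5 h at 37 C; continuous culture at 37 C.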

The record followed here is PubChem BioAssay (Tox21).

Structures are written as SMILES. Unmarked numbers belong to inactive results. Results filed as inconclusive are left out. The source made the active and inactive calls. Unless noted, the call rests on the fitted dose curve; in most records, active means well fitted curve in the direction sought with a large enough effect in the repeat runs; inconclusive means weak or mixed curves; inactive means no such curve, though single readings can be large; an effect the other way counts as inactive or inconclusive.

Chain of Estrogen receptor beta (Homo sapiens) (Q92731 whole entry, looked up): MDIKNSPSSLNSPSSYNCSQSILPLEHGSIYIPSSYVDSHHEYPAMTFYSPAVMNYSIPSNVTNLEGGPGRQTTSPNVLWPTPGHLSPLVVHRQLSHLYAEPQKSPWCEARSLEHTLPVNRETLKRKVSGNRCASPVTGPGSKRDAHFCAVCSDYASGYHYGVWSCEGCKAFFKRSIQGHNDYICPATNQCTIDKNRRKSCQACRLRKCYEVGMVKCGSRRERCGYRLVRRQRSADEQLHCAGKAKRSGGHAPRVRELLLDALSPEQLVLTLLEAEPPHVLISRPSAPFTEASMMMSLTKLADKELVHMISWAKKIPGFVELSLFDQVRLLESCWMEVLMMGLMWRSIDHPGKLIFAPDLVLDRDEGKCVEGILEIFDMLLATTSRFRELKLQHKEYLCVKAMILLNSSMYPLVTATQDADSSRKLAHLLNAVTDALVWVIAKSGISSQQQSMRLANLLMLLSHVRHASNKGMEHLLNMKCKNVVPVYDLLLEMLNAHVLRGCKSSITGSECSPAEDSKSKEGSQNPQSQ
Chain of Thyrotropin-releasing hormone receptor (Homo sapiens) (P34981 whole entry, looked up): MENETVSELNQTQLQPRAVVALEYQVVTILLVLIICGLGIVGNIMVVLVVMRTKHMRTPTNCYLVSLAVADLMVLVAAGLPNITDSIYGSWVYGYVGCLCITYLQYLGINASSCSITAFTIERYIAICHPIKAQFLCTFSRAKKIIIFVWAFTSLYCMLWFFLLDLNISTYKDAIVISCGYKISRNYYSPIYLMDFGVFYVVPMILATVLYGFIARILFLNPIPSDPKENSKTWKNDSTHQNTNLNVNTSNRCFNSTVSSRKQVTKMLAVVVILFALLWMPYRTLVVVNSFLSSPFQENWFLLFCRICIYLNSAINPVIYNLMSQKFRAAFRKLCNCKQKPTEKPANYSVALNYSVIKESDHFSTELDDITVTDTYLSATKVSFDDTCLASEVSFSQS
Chain of Estrogen receptor (Homo sapiens) (P03372 whole entry, looked up): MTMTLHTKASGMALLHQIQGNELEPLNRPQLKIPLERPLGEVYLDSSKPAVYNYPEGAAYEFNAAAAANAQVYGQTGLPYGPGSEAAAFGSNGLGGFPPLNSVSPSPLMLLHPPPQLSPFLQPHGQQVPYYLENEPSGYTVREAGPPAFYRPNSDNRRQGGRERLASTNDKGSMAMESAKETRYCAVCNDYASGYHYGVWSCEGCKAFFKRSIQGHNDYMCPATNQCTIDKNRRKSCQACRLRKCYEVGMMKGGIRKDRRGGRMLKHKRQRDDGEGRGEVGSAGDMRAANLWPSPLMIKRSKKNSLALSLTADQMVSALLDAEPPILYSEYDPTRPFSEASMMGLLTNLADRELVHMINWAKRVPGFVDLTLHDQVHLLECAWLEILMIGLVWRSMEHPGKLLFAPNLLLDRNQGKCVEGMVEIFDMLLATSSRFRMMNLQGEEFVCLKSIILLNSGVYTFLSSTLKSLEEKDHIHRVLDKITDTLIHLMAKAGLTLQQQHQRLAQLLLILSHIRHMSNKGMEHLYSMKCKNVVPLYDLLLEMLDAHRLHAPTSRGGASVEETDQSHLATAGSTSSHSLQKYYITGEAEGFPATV
Chain of Thyrotropin receptor (Homo sapiens) (P16473 whole entry, looked up): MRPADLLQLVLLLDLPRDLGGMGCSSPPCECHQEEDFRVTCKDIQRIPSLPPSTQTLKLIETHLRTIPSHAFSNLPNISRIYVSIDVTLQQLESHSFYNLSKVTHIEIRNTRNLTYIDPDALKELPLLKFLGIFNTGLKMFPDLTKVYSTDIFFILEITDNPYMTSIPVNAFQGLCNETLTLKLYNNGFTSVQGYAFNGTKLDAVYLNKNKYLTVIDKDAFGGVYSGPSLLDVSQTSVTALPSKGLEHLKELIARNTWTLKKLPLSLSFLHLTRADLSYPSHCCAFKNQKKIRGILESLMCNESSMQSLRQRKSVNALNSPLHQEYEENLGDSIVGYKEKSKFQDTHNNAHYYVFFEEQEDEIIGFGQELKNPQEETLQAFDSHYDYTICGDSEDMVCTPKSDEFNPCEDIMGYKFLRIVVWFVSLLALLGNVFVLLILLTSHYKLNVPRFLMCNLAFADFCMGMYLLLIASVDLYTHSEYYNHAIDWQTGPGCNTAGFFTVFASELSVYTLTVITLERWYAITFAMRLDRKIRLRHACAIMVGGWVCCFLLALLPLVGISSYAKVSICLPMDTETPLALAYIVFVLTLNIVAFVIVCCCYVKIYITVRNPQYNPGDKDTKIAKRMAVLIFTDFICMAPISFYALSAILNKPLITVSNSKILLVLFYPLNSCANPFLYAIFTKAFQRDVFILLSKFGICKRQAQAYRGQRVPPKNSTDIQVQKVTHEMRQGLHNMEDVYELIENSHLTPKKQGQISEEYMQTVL
Chain of Androgen receptor (Homo sapiens) (P10275 whole entry, looked up): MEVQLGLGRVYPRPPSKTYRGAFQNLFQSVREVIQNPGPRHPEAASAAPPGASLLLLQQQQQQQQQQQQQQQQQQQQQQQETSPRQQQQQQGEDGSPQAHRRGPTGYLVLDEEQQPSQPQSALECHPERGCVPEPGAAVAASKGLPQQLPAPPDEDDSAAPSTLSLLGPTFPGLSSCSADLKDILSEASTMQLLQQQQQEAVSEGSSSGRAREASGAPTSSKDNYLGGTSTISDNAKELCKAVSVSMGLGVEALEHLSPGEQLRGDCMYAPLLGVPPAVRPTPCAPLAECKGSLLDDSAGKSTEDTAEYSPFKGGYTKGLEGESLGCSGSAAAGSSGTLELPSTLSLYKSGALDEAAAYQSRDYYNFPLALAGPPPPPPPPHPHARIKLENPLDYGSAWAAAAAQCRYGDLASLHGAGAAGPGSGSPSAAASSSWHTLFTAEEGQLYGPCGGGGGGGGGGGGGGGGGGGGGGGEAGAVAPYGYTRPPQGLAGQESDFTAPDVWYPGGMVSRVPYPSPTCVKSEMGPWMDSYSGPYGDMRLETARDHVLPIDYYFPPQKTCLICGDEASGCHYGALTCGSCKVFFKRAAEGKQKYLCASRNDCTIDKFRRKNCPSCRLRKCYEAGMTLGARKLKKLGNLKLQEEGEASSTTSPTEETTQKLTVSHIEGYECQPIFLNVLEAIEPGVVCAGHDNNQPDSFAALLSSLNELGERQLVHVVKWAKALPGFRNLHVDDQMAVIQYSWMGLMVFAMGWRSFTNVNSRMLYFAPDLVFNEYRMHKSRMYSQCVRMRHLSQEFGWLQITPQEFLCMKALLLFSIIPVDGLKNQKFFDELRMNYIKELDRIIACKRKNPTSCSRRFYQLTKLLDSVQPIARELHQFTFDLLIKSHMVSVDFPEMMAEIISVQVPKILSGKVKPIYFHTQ

As to `C[C@]12CC[C@@H](O)C[C@@H]1CC[C@@H]1[C@@H]2CC[C@]2(C)C(=O)CC[C@@H]12`, the Potency is 48.6 µM (active) in [1] and 68.6 µM (active) in test [2].

In the case of `CC(c1ccccc1)(c1ccc(O)cc1)c1ccc(O)cc1`, the Potency was 34.4 µM (active) in test [3], 15.4 µM (active) in test [4] and 61.1 µM (active) in [5]. In addition, the Potency entry in test [6] and in test [8] was “inactive” each time. Moreover, the result in test [7] and in test [9] was inactive.

For the molecule `COc1ccc(C(c2ccc(OC)cc2)C(Cl)(Cl)Cl)cc1`, the call in test [10] and in [9] was inactive. Further, the Potency entry in test [11], in [15] and in [16] was “inactive” throughout. For the same molecule, the Potency is 44.4 µM (active) in [12]; 39.2 µM (active) in [13]; 24.2 µM (active) in test [14]; 8.58 µM (active) in [3]; 30.5 µM (active) in test [5].

Turning to `O=C(Nc1ccccc1-c1ccc(Cl)cc1)c1cccnc1Cl`, the molecule was called inactive in [10], in test [7] and in test [9]. For the same molecule, the Potency result in test [17], in [11], in [18] and in test [16] was “inactive” throughout. For the same molecule, the Potency is 67.4 µM (active) in test [12]; 66.7 µM (active) in test [13]; 57.8 µM (active) in test [14]; 64.8 µM (active) in test [3]; 32.5 µM (active) in test [5].

Regarding `ClC(Cl)=C(c1ccc(Cl)cc1)c1ccccc1Cl`, the Potency result in [16], in test [4], in test [6], in test [19], in [1] and in test [2] was “inactive” each time. Besides, the result in [7] and in [9] was inactive.

On to `Cc1nnc2n1-c1sc(CCc3ccc(CC(C)C)cc3)cc1C(c1ccccc1Cl)=NC2C` (centres undefined), for which the result in [10], in [7] and in [9] was inactive. Besides, the Potency entry in test [17], in test [11] and in test [8] was “inactive” in each case. Besides, the Potency was 16.8 µM (active) in test [12]; 13.3 µM (active) in test [13]; 11.9 µM (active) in test [14]; 10.6 µM (active) in test [3]; 18.8 µM (active) in [4]; 9.44 µM (active) in test [5]. The Potency in test [20] is 21.3 µM (active); in [6] it was 29.8 µM (active).

With `COc1cc(OC)c(OC)cc1C=O`, the result in test [10] and in test [9] was inactive. Moreover, the Potency result in test [17], in [11], in test [18], in [15], in test [16] and in test [4] was “inactive” in each case. The Potency entry in [20] and in [19] was “inactive” in each case. The Potency is 34.3 µM (active) in [12], 21.9 µM (active) in test [3], 18.7 µM (active) in [5] and 59.3 µM (active) in test [6].

With `CNC(=O)Oc1cc(C)c(SC)c(C)c1`, the Potency result in [16], in test [4], in test [8], in [1] and in [2] was “inactive” throughout. Also, the Potency in test [19] is 12.2 µM (active). The result in [9] was inactive.
